Most compounds without a hit are left out; they make up all but 27% or so of the library.
CYP2C19 inhib: blocks human cytochrome P450 2C19; actives 21% (n = 96,000); P33261; inhibition, % at 5 µM; CYP2C19 Supersomes, luciferin-H EGE luminescence, 30 min;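 active = CYP2C19 inhibition above a set limit at 5 µM in the primary screen, cut at about 50% in these data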;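 note: plate controls were negative control wells for no effect and 2.5 mM tranylcypromine positive control for full effect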
CYP2C19 activ: activators of human cytochrome P450 2C19 | P33261 | recombinant CYP2C19, luciferin-H EGE luminescence; hits give high values; 0 = fully inhibited enzyme, 1 = untreated enzyme | activation factor at 5 µM | 96,000 tested, under 10 active;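 active = activation factor of at least 2 at 5 µM in the primary screen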;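 note: 0 = wells with 2.5 mM tranylcypromine and 1 = vehicle-only wells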
sEH inh: blocks human soluble epoxide hydrolase activity; P34913; recombinant human sEH enzymatic activity assay; inhibition, % at 2 µM; actives 0.34% (n = 91,000); AID 707; in the data active = inhibition above about 80%
CYP2C9 act: CYP2C9 (human) activation; P11712; recombinant CYP2C9, luciferin-H conversion, luminescence; hits give high values; factor 1 = untreated enzyme, 0 = blocked; activation factor at 5 µM; actives 1.4% (n = 96,000); AID 1024;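 active = activation factor of 2 or more for CYP2C9 at a 5 µM dose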;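 note: 0 = sulfaphenazole-blocked wells and 1 = vehicle-only wells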
Target sequence (P11712 whole entry, looked up): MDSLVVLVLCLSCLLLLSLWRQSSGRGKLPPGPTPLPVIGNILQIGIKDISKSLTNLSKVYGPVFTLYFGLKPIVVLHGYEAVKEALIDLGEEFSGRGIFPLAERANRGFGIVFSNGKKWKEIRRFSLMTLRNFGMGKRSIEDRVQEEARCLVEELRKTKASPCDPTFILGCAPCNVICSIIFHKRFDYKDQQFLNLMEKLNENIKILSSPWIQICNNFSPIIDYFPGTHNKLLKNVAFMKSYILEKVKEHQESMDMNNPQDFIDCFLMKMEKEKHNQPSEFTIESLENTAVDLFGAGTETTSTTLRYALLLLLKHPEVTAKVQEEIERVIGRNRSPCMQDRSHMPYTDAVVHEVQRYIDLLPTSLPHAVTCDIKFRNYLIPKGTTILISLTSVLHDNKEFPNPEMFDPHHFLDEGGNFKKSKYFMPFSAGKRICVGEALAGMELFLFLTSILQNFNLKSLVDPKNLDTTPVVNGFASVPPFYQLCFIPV
CYP2C9 inh: human CYP2C9 inhibition. P11712. CYP2C9 Supersomes, luciferin-H conversion, luminescence. inhibition, % at 5 µM. actives 20% (n = 96,000). AID 777;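 active = blocking of liver enzyme CYP2C9 beyond about 50% at 5 µM, limit read from the data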
sEH activator: activators of human soluble epoxide hydrolase; P34913; purified human sEH enzymatic activity, activator screen; activation, % at 2 µM; actives 0.04% (n = 91,000); AID 717; in the data active = activation above about 37%
* = called active by the depositor; / = no result shown.

SMILES	CYP2C19 inhib	CYP2C19 activ	sEH inh	CYP2C9 act	CYP2C9 inh	sEH activator
COc1ccc(N2CCN(C(=O)CCCC3=NS(=O)(=O)c4ccccc4N3)CC2)cc1	5	0.9	-6	0.9	8	7
CN(C(=O)c1ccc(Cl)cc1)C1=CCCCC1CCC#N (stereo unspecified)	64*	0.4	3	0.8	15	-2
CCS(=O)(=O)NCC(c1cccnc1)N1CCN(c2ccc(F)cc2)CC1 (stereo unspecified)	4	1	13	1	3	-13
CCC(=O)OCCCCCCOc1ccc(C(=O)O)cc1	63*	0.4	/	1.1	-12	/
COc1cccc2cc(C(=O)NCc3ccco3)c(=Nc3ccc(C(=O)O)cc3)oc12	12	0.9	-15	0.9	14	12
O=C(CSc1nnc(-c2cccs2)o1)N1CCc2ccccc21	24	0.8	/	1.1	-14	/
O=C(C1CCCN(S(=O)(=O)c2cccc3nsnc23)C1)N1CCc2ccccc2C1 (stereo unspecified)	44	0.6	-2	0.8	15	3
CCC1(C)Cc2c(sc3nc(NN)n(C)c(=O)c23)CO1 (stereo unspecified)	99*	0	-12	0.1	94*	9
CCCN(CCO)Cc1cccc(Cl)c1	7	0.9	4	1	-5	-4
CCCSC1=C(C#N)C(c2ccccc2C)CC(=O)N1 (stereo unspecified)	57*	0.4	-2	0.6	39	1
O=C(Nc1nc(-c2ccc3c(c2)OCO3)cs1)C1CC1	33	0.7	/	0.5	48	/
C=CCOc1nc(-c2ccncc2)nc2ccccc12	79*	0.2	-9	0.4	64*	8
CC(C)n1c(C(O)c2ccc3c(c2)OCO3)nc2ccccc21 (stereo unspecified)	98*	0	/	0.5	53*	/
COc1ccc(NC(=O)c2ccco2)cc1NC(=O)c1ccc(C)cc1	20	0.8	2	0.5	49	-2
O=C(CSc1nnc(-c2cccnc2)n1Cc1ccccc1)N1CCOCC1	-16	1.2	-13	1.1	-10	12
CCC(C)c1ccccc1NC(=O)COC(=O)c1ccc(C)c(NC(=O)c2ccco2)c1 (stereo unspecified)	75*	0.3	-3	0.6	44	6
CC(=O)Oc1c(S(=O)(=O)c2ccc(C)cc2)c(C)nn1-c1ccccc1	8	0.9	-6	0.2	78*	7
c1cc2c3c(cccc3c1)C(N1CCN(C3=Nc4cccc5cccc3c45)CC1)=N2	/	/	3	/	/	-4
COC(=O)Nc1sc2c(c1C(=O)NC1CC1)CCCCCC2	32	0.7	7	0.8	21	-7
O=C(CSc1ncn(-c2ccccc2)n1)Nc1ccc2c(c1)OCO2	95*	0.1	/	0.1	90*	/
COCCn1nnnc1C(c1cccc(C#N)c1)N1CCCCCC1 (stereo unspecified)	68*	0.3	0	0.6	41	0
O=C(NCc1cccs1)[C@@H]1CSC2c3ccccc3C(=O)N21 (stereo partly specified)	75*	0.2	11	0.3	72*	-12
Cc1ccc2c(c1)nnn2C1CCN(S(=O)(=O)c2ccc(C(=O)N(C)C)cc2)CC1	/	/	-8	/	/	8
COc1ccc(NC(=O)CCc2c(C)nc3nc(C)nn3c2C)cc1	-4	1	12	1	0	-9
Cc1ncc2c(c1OC(=O)c1ccccc1)COC(C)(C)OC2	100*	0	-4	0.2	78*	5
SMILES	CYP2C19 inhib	CYP2C19 activ	sEH inh	CYP2C9 act	CYP2C9 inh	sEH activator
COc1cccc(-c2noc(C(C)n3nc(C)c([N+](=O)[O-])c3C)n2)c1 (stereo unspecified)	33	0.7	-1	0.5	55*	2
O=S(=O)(c1ccc(F)cc1)n1ccc(-c2cccc(OCc3ccc(Cl)cc3Cl)c2)n1	19	0.8	-6	0.6	45	9
C=CCSc1nc(N)c2c(C)c(C)sc2n1	88*	0.1	/	0.4	58*	/
Nc1nc(Cl)cc(N2CCC(c3cc(-c4ccc(Cl)cc4)n[nH]3)CC2)n1	11	0.9	4	1	-4	-2
CN(C)c1ncc(S(=O)(=O)c2ccccc2)c(-c2ccccc2Cl)n1	76*	0.2	14	0.7	32	-17
Cn1nnnc1Sc1ncnc2scc(-c3ccc(F)cc3)c12	/	/	2	/	/	-1
N#CCCSc1ccccc1NC(=O)c1ccc(S(=O)(=O)N2CCCC2)cc1	19	0.8	-9	0.2	76*	8
CCc1ccc(S(=O)(=O)NCc2cn3ccsc3n2)s1	47	0.5	/	1	-1	/
Cc1cccc(NC(=O)CSc2nnc(-c3ccccc3C)o2)c1	/	/	10	/	/	-9
Cc1ccc(-c2nc(NCCN3CCOCC3)c3ccccc3n2)cc1	59*	0.4	3	0.3	72*	-6
NC(=O)c1ccsc1NC(=O)COC(=O)Cc1cccc2ccccc12	97*	0	-17	1.6	-58	15
O=C1CCCc2sccc2N1	5	1	12	1	-1	-10
Cn1cc(C(CC(=O)O)C(=O)O)c2ccccc21 (stereo unspecified)	11	0.9	-10	0.9	9	9
O=C(NCCCn1ccnc1)C(=O)NCc1ccc(Cl)cc1	/	/	5	/	/	0
Cc1ccc2nc3c(c(N)c2c1)CCN3c1ccccc1	69*	0.3	-5	0.7	33	4
COc1ccc(CCN(Cc2cc3cc(C)c(C)cc3nc2Cl)C(=O)C2CC2)cc1	26	0.7	2	0.8	23	-1
O=C1CC2C(CC(OC(=O)c3ccc(-c4ccccc4)cc3)C2CO)O1 (stereo unspecified)	48	0.5	3	0.3	72*	0
CC(C)(C)OC(=O)N1CCC[C@H]1c1nnc(SCc2c(F)cccc2Cl)o1	45	0.6	4	0.2	76*	-1
CCN1CCN(S(=O)(=O)c2cc(OC)ccc2OC)CC1	13	0.9	-4	1.2	-18	4
CC(=O)c1sc(-c2c(C)nc3sccn23)nc1C1CCCC1	14	0.9	/	0.6	36	/
CN(C)CCN1C(=O)C(=O)/C(=C(/O)c2ccc(F)cc2)C1c1ccccc1 (stereo unspecified)	-6	1.1	-10	0.9	7	13

High-throughput results: PubChem BioAssay, several laboratories
